According to ChEMBL document CHEMBL1961873, “Compounds: GSK PKIS; Assays: Nanosyn kinase panel” (2012):

Tests used:
[1] = target: Dual specificity protein kinase CLK3 (Homo sapiens) (UniProt P49761); settings: at 1 µM;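 also: each value is the mean inhibition of CLK3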
[2] = target: Dual specificity tyrosine-phosphorylation-regulated kinase 1A (Homo sapiens) (UniProt Q13627); settings: at 0.1 µM
[3] = target: Dual specificity tyrosine-phosphorylation-regulated kinase 1A (Homo sapiens) (UniProt Q13627); settings: at 1 µM
[4] = target: Dual specificity tyrosine-phosphorylation-regulated kinase 1B (Homo sapiens) (UniProt Q9Y463); settings: at 0.1 µM
Chain of Dual specificity tyrosine-phosphorylation-regulated kinase 1B (Homo sapiens) (Q9Y463 whole entry, looked up): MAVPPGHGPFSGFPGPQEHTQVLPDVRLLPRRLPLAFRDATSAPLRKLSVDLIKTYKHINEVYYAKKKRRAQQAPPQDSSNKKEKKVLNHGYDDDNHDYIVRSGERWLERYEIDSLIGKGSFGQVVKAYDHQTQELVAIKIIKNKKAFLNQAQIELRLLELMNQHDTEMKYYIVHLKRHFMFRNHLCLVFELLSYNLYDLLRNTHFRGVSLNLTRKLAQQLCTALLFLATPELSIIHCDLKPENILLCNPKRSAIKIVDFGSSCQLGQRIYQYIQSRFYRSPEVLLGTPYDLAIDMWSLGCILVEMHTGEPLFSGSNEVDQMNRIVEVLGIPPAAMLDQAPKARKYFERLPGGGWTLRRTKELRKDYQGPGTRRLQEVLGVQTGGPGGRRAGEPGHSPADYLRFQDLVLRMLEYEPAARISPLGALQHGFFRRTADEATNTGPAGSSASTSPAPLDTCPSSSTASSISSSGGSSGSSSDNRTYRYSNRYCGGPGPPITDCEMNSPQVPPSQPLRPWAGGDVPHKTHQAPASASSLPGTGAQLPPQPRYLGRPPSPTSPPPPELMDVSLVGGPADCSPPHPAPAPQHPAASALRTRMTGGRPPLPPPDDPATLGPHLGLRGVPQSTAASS

[5] = target: Dual specificity tyrosine-phosphorylation-regulated kinase 1B (Homo sapiens) (UniProt Q9Y463); settings: at 1 µM
[6] = target: T1, Dual specificity tyrosine-phosphorylation-regulated kinase 2 (Homo sapiens) (UniProt Q92630); settings: at 0.1 µM
T1 sequence (whole entry): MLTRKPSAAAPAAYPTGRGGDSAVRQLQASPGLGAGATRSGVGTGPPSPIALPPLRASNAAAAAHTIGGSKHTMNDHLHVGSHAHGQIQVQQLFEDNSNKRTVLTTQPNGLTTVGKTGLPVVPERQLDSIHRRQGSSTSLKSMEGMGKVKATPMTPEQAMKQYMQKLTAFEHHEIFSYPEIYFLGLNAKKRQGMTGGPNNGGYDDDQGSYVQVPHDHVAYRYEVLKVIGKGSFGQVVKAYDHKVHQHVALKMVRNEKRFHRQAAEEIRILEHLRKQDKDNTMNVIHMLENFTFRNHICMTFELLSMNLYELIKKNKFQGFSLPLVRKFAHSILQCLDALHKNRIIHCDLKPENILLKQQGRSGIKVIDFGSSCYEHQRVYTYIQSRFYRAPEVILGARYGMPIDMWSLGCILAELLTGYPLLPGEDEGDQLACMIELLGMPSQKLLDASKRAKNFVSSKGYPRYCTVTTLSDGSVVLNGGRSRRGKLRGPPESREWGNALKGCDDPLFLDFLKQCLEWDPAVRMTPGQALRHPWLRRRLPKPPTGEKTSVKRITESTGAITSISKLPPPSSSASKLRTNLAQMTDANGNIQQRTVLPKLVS

[7] = target: T1, Dual specificity tyrosine-phosphorylation-regulated kinase 2 (Homo sapiens); settings: at 1 µM
[8] = target: Glycogen synthase kinase-3 alpha (Homo sapiens) (UniProt P49840); settings: at 0.1 µM
Chain of Glycogen synthase kinase-3 alpha (Homo sapiens) (P49840 2-483 limits assumed): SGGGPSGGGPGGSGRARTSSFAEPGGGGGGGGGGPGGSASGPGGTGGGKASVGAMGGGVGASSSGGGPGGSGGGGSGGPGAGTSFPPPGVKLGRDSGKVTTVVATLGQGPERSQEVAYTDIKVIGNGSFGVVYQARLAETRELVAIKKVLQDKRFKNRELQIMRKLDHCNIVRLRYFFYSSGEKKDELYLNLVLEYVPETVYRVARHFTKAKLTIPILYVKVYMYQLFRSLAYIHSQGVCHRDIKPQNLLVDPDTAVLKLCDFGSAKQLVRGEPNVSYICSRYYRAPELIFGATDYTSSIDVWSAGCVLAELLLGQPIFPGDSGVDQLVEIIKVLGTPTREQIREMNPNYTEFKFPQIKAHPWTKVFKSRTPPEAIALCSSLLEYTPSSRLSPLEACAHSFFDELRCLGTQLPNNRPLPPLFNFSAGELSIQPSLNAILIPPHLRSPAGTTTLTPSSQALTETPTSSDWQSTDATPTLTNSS

[9] = target: Glycogen synthase kinase-3 alpha (Homo sapiens) (UniProt P49840); settings: at 1 µM
[10] = target: Glycogen synthase kinase-3 beta (Homo sapiens) (UniProt P49841); settings: at 0.1 µM
Chain of Glycogen synthase kinase-3 beta (Homo sapiens) (P49841 whole entry, looked up): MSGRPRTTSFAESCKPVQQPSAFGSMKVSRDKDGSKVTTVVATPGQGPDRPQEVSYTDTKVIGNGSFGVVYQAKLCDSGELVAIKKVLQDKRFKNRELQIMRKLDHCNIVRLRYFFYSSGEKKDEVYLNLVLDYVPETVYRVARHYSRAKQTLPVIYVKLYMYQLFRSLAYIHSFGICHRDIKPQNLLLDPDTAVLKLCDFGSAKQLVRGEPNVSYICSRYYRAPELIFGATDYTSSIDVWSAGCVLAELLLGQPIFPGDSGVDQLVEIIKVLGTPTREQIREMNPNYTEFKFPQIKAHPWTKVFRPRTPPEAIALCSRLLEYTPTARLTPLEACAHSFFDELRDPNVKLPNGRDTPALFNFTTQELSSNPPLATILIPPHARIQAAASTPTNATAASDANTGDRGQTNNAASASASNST

[11] = target: Glycogen synthase kinase-3 beta (Homo sapiens) (UniProt P49841); settings: at 1 µM
[12] = target: Homeodomain-interacting protein kinase 1 (Homo sapiens) (UniProt Q86Z02); settings: at 0.1 µM
Chain of Homeodomain-interacting protein kinase 1 (Homo sapiens) (Q86Z02 whole entry, looked up): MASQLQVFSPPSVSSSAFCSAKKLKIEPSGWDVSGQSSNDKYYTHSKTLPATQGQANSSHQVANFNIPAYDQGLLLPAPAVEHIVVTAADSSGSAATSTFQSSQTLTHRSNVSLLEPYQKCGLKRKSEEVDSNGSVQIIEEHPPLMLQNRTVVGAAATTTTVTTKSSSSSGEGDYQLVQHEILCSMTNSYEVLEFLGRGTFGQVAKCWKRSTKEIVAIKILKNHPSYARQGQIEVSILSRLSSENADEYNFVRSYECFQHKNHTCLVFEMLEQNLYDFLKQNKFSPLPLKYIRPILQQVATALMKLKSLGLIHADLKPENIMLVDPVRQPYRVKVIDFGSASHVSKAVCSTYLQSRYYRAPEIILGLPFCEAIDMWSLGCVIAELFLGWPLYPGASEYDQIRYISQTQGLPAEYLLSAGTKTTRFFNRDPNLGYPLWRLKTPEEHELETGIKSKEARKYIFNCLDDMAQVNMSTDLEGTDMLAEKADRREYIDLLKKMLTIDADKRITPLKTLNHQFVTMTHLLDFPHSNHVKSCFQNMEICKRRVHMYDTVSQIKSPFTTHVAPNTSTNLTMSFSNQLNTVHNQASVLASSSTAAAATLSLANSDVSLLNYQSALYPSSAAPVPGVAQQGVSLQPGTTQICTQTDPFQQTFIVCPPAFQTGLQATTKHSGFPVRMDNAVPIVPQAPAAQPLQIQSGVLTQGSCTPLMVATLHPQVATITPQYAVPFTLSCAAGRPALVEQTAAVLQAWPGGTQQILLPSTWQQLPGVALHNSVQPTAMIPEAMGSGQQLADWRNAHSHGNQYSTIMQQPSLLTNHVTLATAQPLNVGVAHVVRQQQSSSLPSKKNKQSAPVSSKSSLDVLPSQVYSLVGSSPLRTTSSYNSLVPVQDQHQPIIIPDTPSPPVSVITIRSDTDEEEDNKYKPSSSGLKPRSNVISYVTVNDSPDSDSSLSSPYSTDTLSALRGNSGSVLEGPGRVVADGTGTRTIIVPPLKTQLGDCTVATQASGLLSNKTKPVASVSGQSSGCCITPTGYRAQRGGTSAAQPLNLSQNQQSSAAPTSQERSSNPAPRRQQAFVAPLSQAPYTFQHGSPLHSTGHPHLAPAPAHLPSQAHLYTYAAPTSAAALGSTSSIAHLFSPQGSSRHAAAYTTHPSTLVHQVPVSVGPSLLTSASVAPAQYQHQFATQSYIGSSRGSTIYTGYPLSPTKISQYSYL

[13] = target: Homeodomain-interacting protein kinase 1 (Homo sapiens) (UniProt Q86Z02); settings: at 1 µM
[14] = target: T2, Homeodomain-interacting protein kinase 4 (Homo sapiens) (UniProt Q8NE63); settings: at 0.1 µM
T2 sequence (whole entry): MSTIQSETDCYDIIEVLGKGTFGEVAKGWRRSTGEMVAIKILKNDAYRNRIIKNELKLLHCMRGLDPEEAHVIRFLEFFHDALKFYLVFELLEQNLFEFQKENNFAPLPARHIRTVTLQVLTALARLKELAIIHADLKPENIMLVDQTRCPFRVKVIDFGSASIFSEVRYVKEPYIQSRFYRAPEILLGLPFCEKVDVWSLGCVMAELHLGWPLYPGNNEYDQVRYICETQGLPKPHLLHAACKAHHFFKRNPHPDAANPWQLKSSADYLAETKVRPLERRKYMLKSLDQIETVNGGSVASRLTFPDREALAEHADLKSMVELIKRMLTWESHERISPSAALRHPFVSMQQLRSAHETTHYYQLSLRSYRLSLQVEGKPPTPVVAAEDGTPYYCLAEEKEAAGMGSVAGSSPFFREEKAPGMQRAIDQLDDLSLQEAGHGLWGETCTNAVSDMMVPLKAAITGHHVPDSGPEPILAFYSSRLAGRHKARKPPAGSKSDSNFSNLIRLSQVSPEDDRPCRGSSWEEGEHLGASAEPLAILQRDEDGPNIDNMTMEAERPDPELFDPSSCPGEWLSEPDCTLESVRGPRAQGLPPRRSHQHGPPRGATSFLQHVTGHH

[15] = target: T2, Homeodomain-interacting protein kinase 4 (Homo sapiens); settings: at 1 µM
[16] = target: Mitogen-activated protein kinase 9 (Homo sapiens) (UniProt P45984); settings: at 0.1 µM
Chain of Mitogen-activated protein kinase 9 (Homo sapiens) (P45984 whole entry, looked up): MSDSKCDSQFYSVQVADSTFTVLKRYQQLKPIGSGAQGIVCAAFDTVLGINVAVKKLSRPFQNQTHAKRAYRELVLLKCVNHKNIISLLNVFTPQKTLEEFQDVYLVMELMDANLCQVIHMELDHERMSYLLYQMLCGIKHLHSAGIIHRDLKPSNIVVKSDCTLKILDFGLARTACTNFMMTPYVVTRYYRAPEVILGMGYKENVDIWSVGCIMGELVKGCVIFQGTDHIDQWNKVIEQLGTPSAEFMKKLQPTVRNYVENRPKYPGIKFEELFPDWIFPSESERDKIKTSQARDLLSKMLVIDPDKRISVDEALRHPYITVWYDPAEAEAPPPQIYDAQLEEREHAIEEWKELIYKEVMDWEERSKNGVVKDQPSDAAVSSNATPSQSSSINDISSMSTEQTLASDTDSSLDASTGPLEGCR

[17] = target: Mitogen-activated protein kinase 9 (Homo sapiens) (UniProt P45984); settings: at 1 µM
[18] = target: Mitogen-activated protein kinase 1 (Homo sapiens) (UniProt P28482); settings: at 0.1 µM
Chain of Mitogen-activated protein kinase 1 (Homo sapiens) (P28482 whole entry): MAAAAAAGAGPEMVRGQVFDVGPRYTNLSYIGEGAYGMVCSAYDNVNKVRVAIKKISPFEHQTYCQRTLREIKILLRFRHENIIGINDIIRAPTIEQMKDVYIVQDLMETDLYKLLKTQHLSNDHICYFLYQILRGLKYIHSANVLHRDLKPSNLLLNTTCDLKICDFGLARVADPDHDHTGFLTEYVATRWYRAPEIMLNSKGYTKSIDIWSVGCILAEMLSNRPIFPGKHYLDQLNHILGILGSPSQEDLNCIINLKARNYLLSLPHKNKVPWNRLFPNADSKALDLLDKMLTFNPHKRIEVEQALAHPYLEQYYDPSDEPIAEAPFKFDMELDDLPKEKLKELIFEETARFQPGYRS

[19] = target: Mitogen-activated protein kinase 1 (Homo sapiens) (UniProt P28482); settings: at 1 µM
[20] = target: Mitogen-activated protein kinase 3 (Homo sapiens) (UniProt P27361); settings: at 0.1 µM;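 also: each value is a mean inhibition figure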
Chain of Mitogen-activated protein kinase 3 (Homo sapiens) (P27361 whole entry): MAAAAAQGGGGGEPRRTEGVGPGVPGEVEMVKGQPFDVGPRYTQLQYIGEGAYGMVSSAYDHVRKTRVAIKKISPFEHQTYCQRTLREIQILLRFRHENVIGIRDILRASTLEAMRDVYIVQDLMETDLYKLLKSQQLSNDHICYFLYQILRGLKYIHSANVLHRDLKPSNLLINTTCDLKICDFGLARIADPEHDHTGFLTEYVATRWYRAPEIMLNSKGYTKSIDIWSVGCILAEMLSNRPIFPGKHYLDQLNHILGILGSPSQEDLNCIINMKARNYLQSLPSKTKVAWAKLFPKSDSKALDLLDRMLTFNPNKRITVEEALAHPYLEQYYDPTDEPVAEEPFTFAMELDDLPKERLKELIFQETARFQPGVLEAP

Chain of Dual specificity protein kinase CLK3 (Homo sapiens) (P49761 whole entry, looked up): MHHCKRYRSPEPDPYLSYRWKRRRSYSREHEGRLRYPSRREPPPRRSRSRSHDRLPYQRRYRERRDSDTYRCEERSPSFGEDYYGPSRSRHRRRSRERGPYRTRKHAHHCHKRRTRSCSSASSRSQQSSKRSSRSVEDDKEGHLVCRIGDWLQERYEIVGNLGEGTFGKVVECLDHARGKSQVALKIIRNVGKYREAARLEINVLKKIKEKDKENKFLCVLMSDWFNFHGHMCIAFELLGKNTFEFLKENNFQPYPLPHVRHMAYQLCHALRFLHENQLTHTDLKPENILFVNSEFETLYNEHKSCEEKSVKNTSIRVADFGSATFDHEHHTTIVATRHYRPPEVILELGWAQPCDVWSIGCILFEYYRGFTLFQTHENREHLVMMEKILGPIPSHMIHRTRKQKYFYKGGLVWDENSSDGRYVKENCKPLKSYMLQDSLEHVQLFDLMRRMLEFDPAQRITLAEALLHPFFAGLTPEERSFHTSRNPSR

| Structure (SMILES) | inhibition [1] [%] | inhibition [2] [%] | inhibition [3] [%] | inhibition [4] [%] | inhibition [5] [%] | inhibition [6] [%] | inhibition [7] [%] | inhibition [8] [%] | inhibition [9] [%] | inhibition [10] [%] | inhibition [11] [%] | inhibition [12] [%] | inhibition [13] [%] | inhibition [14] [%] | inhibition [15] [%] | inhibition [16] [%] | inhibition [17] [%] | inhibition [18] [%] | inhibition [19] [%] | inhibition [20] [%] |
| --- | --- | --- | --- | --- | --- | --- | --- | --- | --- | --- | --- | --- | --- | --- | --- | --- | --- | --- | --- | --- |
| NC(=O)c1sc(-n2cnc3cc(C(F)(F)F)ccc32)cc1OCc1ccccc1Br | -0.53 | -0.2 | 1.95 | -0.04 | 0.72 | 1.75 | 0.34 | 1.61 | 2.55 | 1.16 | 2.38 | -3.51 | 0.77 | -0.26 | 2.95 | 0.9 | 1.72 | 0.51 | 2.13 | 3.5 |
| COc1cccc(COc2cc(-n3cnc4ccccc43)sc2C(N)=O)c1 | -0.91 | 0.34 | -0.09 | -0.5 | -2.7 | -0.21 | -2.08 | 1.06 | 3.48 | 0.09 | 2.12 | -6.56 | 1.66 | -0.59 | 2.84 | 2.36 | -2.62 | 1.13 | 1.97 | 2.69 |
| Nc1nonc1-c1nc2cnccc2n1C1CCCCC1 | 2.98 | 34.3 | 78 | 23.4 | 71.2 | -2.75 | -0.12 | 66.1 | 90.8 | 62.5 | 90 | -0.6 | 16.1 | 0.63 | 10.3 | -0.52 | -0.67 | -1.37 | 1.38 | -0.87 |
| Cc1cc(-c2ccco2)cc(C)c1/C=C/c1cncc(-c2nn[nH]n2)c1 | 0.08 | -0.27 | 2.81 | -0.75 | 0.15 | -0.1 | -1.43 | 0.36 | 0.72 | 0.5 | 0.28 | -3.37 | -0.75 | -0.32 | -0.04 | 1.02 | 0.6 | 1.32 | 2.18 | 3.63 |
| COc1cc2c(cc1Nc1nc(Nc3ccsc3C(N)=O)c3cc[nH]c3n1)N(C(=O)CN(C)C)CCC2 | 2.92 | -1.83 | 0.58 | -0.31 | 4.64 | -0.67 | -2.75 | 1.22 | 0.89 | 1.05 | 2.63 | -2.33 | 5.85 | 2.25 | 5.44 | 3.02 | 8.04 | – | – | 2.93 |
| NS(=O)(=O)c1ccc(-c2ccc3c(NC(=O)C4CC4)n[nH]c3c2)cc1 | 2.75 | 2.37 | 5.69 | 0.86 | 3.29 | 1.63 | 3.47 | 5.27 | 8.87 | 4.15 | 7.66 | 2.52 | 7.94 | 3.34 | 4.2 | 3.73 | 4.23 | 2.15 | 3 | 1.44 |
| CCn1c(-c2nonc2N)nc2c(C#CC(C)(C)O)nc(O[C@@H](CN)c3ccccc3)cc21 | 1.71 | 1.79 | 7.95 | 2.3 | 9.96 | -1.27 | 0.08 | 52.7 | 86.1 | 53.4 | 84.6 | 10.4 | 55.3 | 3.23 | 36.3 | 2.01 | 1.01 | -1.73 | 5.15 | 0.9 |
| CCn1c(-c2nonc2N)nc2c(C#CC(C)(C)O)ncc(OC[C@@H]3CCCN3)c21 | -0.53 | -0.49 | -0.73 | -2.29 | -1.07 | 0.4 | -2.07 | 9.78 | 44.4 | 9.2 | 46.9 | -6.24 | 6.03 | 0.03 | 0.31 | -0.05 | 0.92 | 1.59 | 1.3 | 1.69 |
| CCn1c(-c2nonc2N)nc2c(C#CCN)ncc(OCCCN)c21 | -1.34 | 1.67 | 4.43 | 5.17 | 7.49 | -2.75 | -1.66 | 0.52 | 9.28 | 3.41 | 14.4 | 3.64 | 2.54 | 1.45 | 2.86 | -2.82 | -3.07 | -2.43 | -4.85 | -3.01 |
| COc1cc(C=NNc2ncnc3c2cnn3Cc2ccccc2)ccc1O | 9.8 | 3.11 | 9.48 | 3.37 | 8.92 | -4.67 | -1.79 | 5.54 | 19.6 | 5.36 | 17.7 | -2.83 | 1.68 | -0.49 | 2.59 | -0.98 | -0.48 | 2.37 | -6.99 | -2.79 |
| NS(=O)(=O)c1ccc(N/C=C2\C(=O)Nc3ccc4ncsc4c32)cc1 | 9.47 | 21.7 | 74.4 | 9.26 | 44.9 | 6.51 | 29 | 25.2 | 62.8 | 26.1 | 65.1 | 3.83 | 34.7 | 1.88 | 11.8 | 5.59 | 20.2 | 8.37 | 31.1 | 5.66 |
| COc1cccc(-n2ncc3c(N/N=C/c4ccncc4)ncnc32)c1 | 19.3 | 28.7 | 72.3 | 16.2 | 53.9 | 14.2 | 58.9 | 85.7 | 90 | 83.4 | 89.2 | 26.6 | 69.8 | 19.6 | 61.3 | 0.79 | 11.2 | 5.32 | 7.16 | 4.96 |
| CCn1c(-c2nonc2N)nc2c(C#CC(C)(C)O)ncc(OCC3CCNCC3)c21 | -1.7 | -3.13 | 1.2 | -4.04 | -0.01 | 1.35 | 1.98 | 12.9 | 53.9 | 11.9 | 55.4 | 0.15 | 19.7 | 1.95 | 11.1 | 2.04 | 2.67 | 5.25 | 4.1 | 5.07 |
| Fc1ccc(-c2ncn(C3CCNCC3)c2-c2ccnc(Oc3ccccc3)n2)cc1 | -4.71 | -2.73 | -2.33 | -4.97 | -5.21 | 1.43 | 0.78 | -1.47 | -2.08 | -2.46 | -1.88 | -7.18 | -6.2 | 0.38 | 2.3 | – | – | 2.78 | 6.09 | 2.44 |
